Reference: PubChem BioAssay (NCI)
“And” between values parts separate entries of the source, which are not always exact repeats. Equal values may be shown once. The panel holds about 79,000 compounds, 15% with a hit somewhere; the sample as a whole holds those more often. Unmarked numbers belong to inactive results. The source made the active and inactive calls. Rule as the data show it: active = growth inhibition above about 70%; inactive = the rest.

Assay: NCI Yeast Anticancer Drug Screen. Data for the sgs1 mgt1 strain (AID 161);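 also: 0% = growth of cultures given vehicle only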
Details: S. cerevisiae sgs1 mgt1 strain, at 50.0 µM, stronger effect = higher value
Summary of the method: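 Mutant yeast exposed to compound; growth scored against vehicle-only wells.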

Row | Structure (SMILES) | growth inhibition
1 | CC1(C)[C@@H]2CC[C@@]1(C)CN(CCC[N+](C)(C)C)C2 | -30.6%
2 | CCC1(O)CC(O)c2c(O)c3c(c(O)c2C1C(=O)OC)C(=O)c1cccc(O)c1C3=O (configuration not stated) | 28.2%
3 | COC(=O)C1C2CCCN2OC1(C)CO (configuration not stated) | 12.4%
4 | CCC[CH2][Sn]([Br])([CH2]CCC)[CH2]CCC | 95.8% (active)
5 | Cc1ccc2ccccc2c1 | -6.05%
6 | CN1CN(c2ccccc2)C2(CCN(CC(C)(c3ccc(F)cc3)C3OCCCO3)CC2)C1=O (configuration not stated) | -21.9%
7 | C[P+](C)(C)C | -6.6% and 1.45%
8 | C/C=C/C1(CCCC)C(=O)NC(=O)NC1=O | 4.15%
9 | CCOC(=O)C(Cc1ccc(N(CCCl)CCCl)cc1)NC(=O)C(N)CO (configuration not stated) | 4.75%
10 | CC(COC(=O)NCc1ccccc1)OC(N)=O (configuration not stated) | 13.1%
11 | CS/C([S-])=N/N=C(C)C.CS/C([S-])=N/N=C(C)C.[Pt+2] | 0.7%
12 | O=c1[nH]cc(N=Cc2ccccc2Cl)c(=O)[nH]1.[Cl][Pt][Cl] | -18.1%
13 | [Mn+3].[O-][Cl+3]([O-])([O-])O.[O-]c1ccccc1C=NCCN1CC1.[O-]c1ccccc1C=NCCN1CC1 | 93.5% (active)
14 | CN1C[C@H]2[C@@H](C1=O)[C@H](c1ccccc1)ON2C | -34%
15 | O=C(O)COc1nc(Cl)c(Cl)cc1Cl | 12.5%
16 | CCCCOc1ccc([As](=O)(O)O)cc1 | 4.3%
17 | CC1=CC(=O)NP(=O)(Oc2ccc(C)cc2)N1 (configuration not stated) | -4.65%
